The text below walks through data of paper PMC4552634, “A New Set of Chemical Starting Points with Plasmodium falciparum Transmission-Blocking Potential for Antimalarial Drug Discovery” (PLoS ONE, 2015).

The whole screen tested about 13,000 compounds, of which about 3,200 (25%) showed an effect of 50% or more. This is one part of the list.

This assay deals with P. falciparum stage V gametocytes. On the set-up: BacTiter-Glo ATP luminescence viability of purified stage V gametocytes in 384-well plates, per cent inhibition versus DMSO. To be noted: 48 h, 5 µM; inhibitor.
What is called % Inhibition is the change of the read-out against control, counted positive when it falls. Take `CCC(C)OC(=O)C1=C(C)NC2=C(C(=O)CC(c3ccc(OC)c(OC)c3)C2)C1c1ccc(O)cc1` (stereo not drawn) [TCMDC-125619]: the “% Inhibition” value is reported as 13.43%. With `CCCCC1(c2ccc(F)cc2)NC(=O)N(CC(=O)c2cc(C)n(Cc3ccco3)c2C)C1=O` (stereo not drawn) [TCMDC-125119], the “% Inhibition” value is reported as 0.3946%. On to `NOCCCCOc1ccc(Br)cc1` [TCMDC-131760], for which the “% Inhibition” value is 15.82%. `COc1ccc2nccc(N3CCN(CCNCc4ccc5c(n4)NC(=O)CO5)CC3)c2n1` [TCMDC-141968]: the “% Inhibition” value was 1.504%.

As to `CC[C@H]1CN2CC[C@@H]1C[C@H]2[C@H](O)c1cc(N2CCC(N3CCCCC3)CC2)nc2ccc(OC)cc12` [TCMDC-141442], the “% Inhibition” value was 105.7%.

Turning to `COc1ccc(-c2cncc3ccc(C(=O)NCCCn4ccnc4)nc23)cc1` [TCMDC-125412], the “% Inhibition” value is given as 77.43%. On to `COc1ccc2nccc([C@@H](O)CN3CCC(NC(=O)c4ccc5nc(-n6cccc6)sc5c4)CC3)c2c1` [TCMDC-141027], for which the “% Inhibition” value is on record as -24.62%.

Turning to `O=[N+]([O-])c1cc2c(cc1C=NNc1nc(Nc3ccccc3)nc(Nc3ccccc3)n1)OCO2` [TCMDC-124249], the “% Inhibition” value is -0.02415%. Consider `Cc1[nH]c(C)c(-c2ccc(OCc3ccc(F)cc3)cc2)c(=O)c1Cl` [TCMDC-132415], for which the “% Inhibition” value is recorded as 7.51%. For `CCNS(=O)(=O)c1ccc(Oc2ccc([N+](=O)[O-])cc2)cc1` [TCMDC-137451], the “% Inhibition” value was -0.3916%. For `Cn1nc(-c2ccc(NC(=O)Nc3cc(C(F)(F)F)ccc3F)c(F)c2)c2cnc(NCCCN3CCOCC3)nc21` [TCMDC-141607], the “% Inhibition” value is on record as 30.03%.

`FC(F)(F)c1ccc2nc(-c3ccc(-c4ccc(CNCCN5CCNCC5)cc4)cc3)[nH]c2c1` [TCMDC-132865]: the “% Inhibition” value is 81.47%. Turning to `O=C(Nc1ccc(F)c(F)c1)c1ccc(CN2CCCN(Cc3cccc(O)c3)CC2)cc1` [TCMDC-136390], the “% Inhibition” value is given as -4.727%. `Cc1cccc2[nH]c(-c3ccc(-c4cccc(CN5CCN(CCO)CC5)c4)cc3)nc12` [TCMDC-133029]: the “% Inhibition” value is given as -7.664%. `CCOc1cc(C(=O)Nc2ccc3nc(N(CC)CC)cc(C)c3c2)cc(OCC)c1OCC` [TCMDC-124008]: the “% Inhibition” value was determined as -7.565%. For `CCCC(C)NC(=O)/C=C/c1ccccc1-c1cccc(OC)c1` (stereo not drawn) [TCMDC-136229] the value was -11.68%; for `COc1c(C2CCN(CCCCNC(=O)c3ccc(NC(=O)c4ccc(C#N)cc4)cc3)CC2)ccc2c1CCCC2` [TCMDC-138664], 116.8%. For `O=C(Nc1ccc2ccccc2c1)c1ccc(CN2CCC(Cc3ccccc3)CC2)cc1` [TCMDC-123818] the value was 92.78%; for `Cc1cc(NN=Cc2ccc(F)cc2)c2ccc(F)cc2n1` [TCMDC-142039], -75.1%.

Turning to `COc1cc2nc(N3CCC(CNC(=O)c4ccc(-c5ccc(Cl)cc5)cc4)CC3)nc(N)c2cc1OC` [TCMDC-138718], the “% Inhibition” value amounted to 145.1%. Take `Cc1ccnc(-n2c(C)cc(C=C3SC(=Nc4ccccc4)N(Cc4ccco4)C3=O)c2C)c1` [TCMDC-125659]: the “% Inhibition” value is -67.39%.

`O=C(O)C(F)(F)F.O=C1CCCN1CCCNCc1ccc(-c2cccc(-c3nc4ccccc4[nH]3)c2)cc1` [TCMDC-132549]: the “% Inhibition” value stood at -11.63%. With `O=C(/C=C/c1ccc(Cl)c(Cl)c1)NCCCCCN1CCCN(C(=O)Nc2ccc(Cl)c(Cl)c2)CC1` [TCMDC-135759] the figure was -47.93%; with `O=C1OC2(CN1CC1CCN(Cc3ccc(O)cc3Cl)C1)c1ccccc1-c1ccccc12` (stereo not drawn) [TCMDC-136313], 14.23%.

For the molecule `CCOC(=O)COc1cccc(CNc2ccc3nc(N)nc(N)c3c2)c1` [TCMDC-137822], the “% Inhibition” value amounted to 100.9%.

Regarding `COc1ccccc1Oc1c(N(C)S(=O)(=O)c2ccc(C(C)C)cc2)nc(C(F)(F)F)nc1N(C)S(=O)(=O)c1ccc(C(C)C)cc1` [TCMDC-132001], the “% Inhibition” value is reported as 61.81%.

Regarding `Cc1c(CN2CCCCC2)cccc1OCCCNc1nc(NCCc2ccc(O)cc2)nc(N2CCNCC2)n1` [TCMDC-134046], the “% Inhibition” value is 87.79%. Consider `COc1cc(OC)cc(C(=O)Nc2nc(-c3ccccn3)cs2)c1` [TCMDC-125345], for which the “% Inhibition” value is 25.53%. In the case of `CC(C)COc1ccc(Cl)cc1Cc1nc(-c2nc3ccc(CN4CCN(C)CC4)cc3[nH]2)co1` [TCMDC-136812], the “% Inhibition” value is recorded as 12.89%.

With `COC(=O)CCCOc1cc(Cc2cnc(N)nc2N)cc(OC)c1OC` [TCMDC-137557], the “% Inhibition” value is on record as 8.428%. Turning to `CS(=O)(=O)c1cccc(-c2cnc(N)c3cc(-c4ccc5c(c4)OCO5)ccc23)c1` [TCMDC-134515], the “% Inhibition” value was -1.728%. As for `CC(C)=CC1C(C(=O)n2c(N)nc3ccccc32)C1(C)C` (stereo not drawn) [TCMDC-131688], the “% Inhibition” value is reported as 3.871%. In the case of `O=C(NCCN1CCCCC1)c1ccc(CNC(=O)c2ccc(O)c(-c3ccc(Cl)c(Cl)c3)c2)cc1` [TCMDC-140860], the “% Inhibition” value is -11.08%. With `CC(=O)Oc1ccc(C(=O)Oc2ccccc2C#CC#N)cc1OC(C)=O` [TCMDC-138111] the figure was 22.32%; with `Cc1[nH]c(C)c(-c2ccc(Oc3ccc(F)cc3)cc2)c(=O)c1Br` [TCMDC-137402], 76.64%.

For `FC(F)(F)c1ccc2nc(-c3cccc(-c4cccc(CNCCN5CCNCC5)c4)c3)[nH]c2c1` [TCMDC-132871], the “% Inhibition” value turned out to be 79.56%.

Turning to `CCN1CCC(N(Cc2ccc(-c3ccc(C(F)(F)F)cc3)cc2)C(=O)Cn2c(CCc3cccc(F)c3F)cc(=O)c3c2CCCC3)CC1` [TCMDC-141326], the “% Inhibition” value turned out to be 67.51%. With `CC(=NN=C(N)N)c1ccc2c(c1)Cc1ccccc1-2` [TCMDC-137666] the figure was 27.22%; with `O=C(/C=C/c1ccc(Cl)c(Cl)c1)NCC[C@@H]1C[C@H]1CCN1CCC(c2c[nH]c3ccccc23)CC1` [TCMDC-139466], 86.41%; with `COc1ccccc1CCNc1nc(C)cc(N[C@@H](Cc2ccccc2)C(=O)Nc2ccccc2)n1` [TCMDC-134804], 36.98%. Take `CCCNC(=O)C1CCN(C(c2ccc(Cl)cc2)c2ccc(Cl)cc2)CC1` [TCMDC-135518]: the “% Inhibition” value is recorded as 16.22%. With `O=C(N/C=N/c1cc([N+](=O)[O-])c(-c2cccnc2)n1-c1ccc(O)cc1)c1ccccc1` [TCMDC-125227] the figure was -2.82%.
